# Results filed as inconclusive are left out. Activity calls are given as the source filed them. Unless noted, the call rests on the fitted dose curve; in most records, active means well fitted curve in the direction sought with a large enough effect; inconclusive means small, poorly fitted or top-dose-only effect, or another doubt; inactive means no such curve, though single readings can be large; an effect the other way counts as inactive or inconclusive. Where a SMILES comes first, the peptide text is derived from it. [ ]: non-standard residue; d: D form. Dip = N[C@H](C(=O)O)C(c1ccccc1)c1ccccc1
# Columns and labels:
# [1] = Primary qHTS for inhibitors of nuclear receptor binding SET domain protein 2 (NSD2) in an isogenic RCH-ACV NSD2 p.E1099K mutant (9B) (AID 1645876); further: nearly all actives have a fitted effect of over 70% in size; further: potency means the concentration at half of the fitted maximal effect
# [2] = Primary qHTS for inhibitors of nuclear receptor binding SET domain protein 2 (NSD2) in an RCH-ACV wild type WT cells (2C) (AID 1645877); further: nearly all actives have a fitted effect of over 70% in size; further: potency means the concentration at half of the fitted maximal effect
# [3] = target: Glutathione peroxidase 1 (Homo sapiens) (UniProt P07203); experiment: Primary qHTS Assay for Inhibitors of Recombinant Selenoprotein Glutathione Peroxidase 1 (GPX1) (AID 1845191); further: nearly all actives have a fitted effect of over 65% in size
# In short: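 GPX1 10 nM, GR 100 nM, GSH 1 mM, NADPH 0.5 mM, CHP 0.5 mM (final). 30-min cpd preincubation, RT. Ex340/Em450 read t=0, t=15 min.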
# [4] = target: Phospholipid hydroperoxide glutathione peroxidase GPX4 (Homo sapiens) (UniProt P36969); experiment: Primary qHTS Assay for Inhibitors of Recombinant Selenoprotein Glutathione Peroxidase 4 (GPX4) (AID 1845192); further: nearly all actives have a fitted effect of over 65% in size
# In short: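 qHTS, GR-coupled: GPX4 200 nM + cpd 30 min RT → GSH 1 mM, NADPH 0.5 mM, GR 100 nM → CHP 0.5 mM start; fluor 340/450 at t0 and t15 min; no-enzyme wells as control.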
# [5] = qHTS drug screen for cell cycle checkpoint inhibitors in PARPi-resistant BRCA-mutant ovarian cancer cell lines. (AID 1963452; calls by dose curve; further: potency means the concentration at half of the fitted maximal effect); conditions: PEO1/OlaR viability, CellTiter-Glo luminescence, 96 h; for Z-AUC: stronger effect = lower value
# In short: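 PEO1, PEO4 and PEO1/OlaR ovarian cancer cells, 600 per well, exposed 96 h at 37C to a dilution series. Viability read by CellTiter-Glo luminescence, normalized to DMSO and empty wells; activity summarized as Z-AUC.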
# [6] = measured here: PEO1 parental Z-AUC
# Phospholipid hydroperoxide glutathione peroxidase GPX4 (Homo sapiens), sequence (P36969 whole entry, looked up): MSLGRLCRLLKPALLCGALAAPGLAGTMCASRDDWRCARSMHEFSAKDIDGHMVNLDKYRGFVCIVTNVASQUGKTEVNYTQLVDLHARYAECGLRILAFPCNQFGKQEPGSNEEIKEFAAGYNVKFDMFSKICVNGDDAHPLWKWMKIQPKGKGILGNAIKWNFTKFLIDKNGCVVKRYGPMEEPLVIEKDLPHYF
# Glutathione peroxidase 1 (Homo sapiens), sequence (P07203 whole entry, looked up): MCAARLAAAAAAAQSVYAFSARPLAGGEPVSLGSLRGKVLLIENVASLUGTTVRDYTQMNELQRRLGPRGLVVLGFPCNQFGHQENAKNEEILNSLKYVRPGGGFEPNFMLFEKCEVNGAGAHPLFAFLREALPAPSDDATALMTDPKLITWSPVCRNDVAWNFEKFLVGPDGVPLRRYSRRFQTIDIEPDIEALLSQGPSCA
Compound,Potency [1],Potency [2],Potency [3],Potency [4],Z-AUC [5],"Z-AUC [5, 6]",Z-AUC ([5]; measured here: PEO4 Z-AUC),Potency [5]
N#Cc1c(N)nc(N)nc1N[C@H](c1nc2c(F)ccc(Cl)c2c(=O)n1-c1cccnc1)C1CC1,0.417 µM (active),0.417 µM (active),inactive,inactive,–,–,–,–
O=C(/C=C/c1ccc2ccccc2n1)c1ccncc1,3.66 µM (active),4.11 µM (active),inactive,–,–,–,–,–
O=Nc1c(-c2c(O)[nH]c3ccc(F)cc23)[nH]c2ccccc12,1.84 µM (active),2.06 µM (active),inactive,–,–,–,–,–
O=C(c1ccc(Nc2nc(C3CC3)cn3c(-c4cn[nH]c4)cnc23)c(F)c1)N1CCOCC1,9.34 µM (active),9.34 µM (active),inactive,inactive,0.98 (inactive),0.912,1.07,–
Cc1cc(C(=O)Nc2nc3cccc(Cl)c3n2C2CCCCN(C(=O)/C=C/CN(C)C)C2)ccn1 (stereo not given),6.51 µM (active),6.51 µM (active),inactive,–,–,–,–,–
CCNCCc1ccc(CN(CC)c2cc(OC)ccc2[C@@H]2CCc3cc(O)ccc3C2)cc1,6.61 µM (active),7.42 µM (active),inactive,inactive,-0.771 (inactive),-0.865,-1.44,–
CC[C@H](C)[C@@H]([C@@H](CC(=O)N1CCC[C@H]1[C@H](OC)[C@@H](C)C(=O)N[C@@H](Cc1ccccc1)c1nccs1)OC)N(C)C(=O)[C@@H](NC(=O)[C@H](C(C)C)N(C)C)C(C)C,inactive,inactive,inactive,inactive,–,-3.14,-2.96,27.5 µM (active)
COc1ccc(S(=O)(=O)N2CCc3cccc(-c4ccncc4)c32)cc1,0.833 µM (active),0.934 µM (active),inactive,inactive,-1.73 (inactive),-1.49,-1.55,–
N#Cc1ccc(Cn2cncc2CN2CCN(c3cccc(Cl)c3)C(=O)C2)cc1,4.68 µM (active),2.63 µM (active),inactive,inactive,-0.462 (inactive),-0.168,-0.142,–
C/C=C/C/C=C/CCC(=O)[C@H]1O[C@H]1C(N)=O,11.8 µM (active),13.2 µM (active),inactive,inactive,-0.297 (inactive),-0.147,-0.049,–
COc1ccc(S(=O)(=O)Nc2cc(-c3csc(C#N)c3)ccc2C)cc1,0.105 µM (active),0.118 µM (active),inactive,inactive,-0.571 (inactive),-1.63,-1.47,–
C/C=C/C[C@@H](C)C(=O)[C@H]1C(=O)N[C@@H](C(C)C)C(=O)N(C)CC(=O)N(C)[C@@H](CC(C)C)C(=O)N[C@@H](C(C)C)C(=O)N(C)[C@@H](CC(C)C)C(=O)N[C@@H](C)C(=O)N[C@H](C)C(=O)N(C)[C@@H](CC(C)C)C(=O)N(C)[C@@H](CC(C)C)C(=O)N(C)[C@@H](C(C)C)C(=O)N1C,inactive,inactive,inactive,inactive,-0.152 (inactive),-0.111,0.176,–
COc1cc(N2CCN(C)CC2)ccc1Nc1ncc2c(n1)N(C)c1ccccc1C(=O)N2,16.6 µM (active),16.6 µM (active),inactive,inactive,-0.466 (inactive),-0.178,0.52,–
NCCCC[C@H](NC(=O)[C@@H](NC(=O)[C@H](Cc1c[nH]c2ccccc12)NC(=O)[C@H](CCCCN)NC(=O)[C@H](CCCCN)NC(=O)[C@H](Cc1c[nH]c2ccccc12)NC(=O)[C@H](Cc1c[nH]c2ccccc12)NC(=O)[C@H](CCCCN)NC(=O)[C@@H](N)CCCCN)C(c1ccccc1)c1ccccc1)C(N)=O (H-KKWWKKW[Dip]K-NH2),13.2 µM (active),20.9 µM (active),inactive,inactive,0.988 (inactive),0.826,0.857,–
C[C@H](NC(=O)c1c(N)nn2cccnc12)c1cc2cccc(C#Cc3cnn(C)c3)c2c(=O)n1-c1ccccc1,1.62 µM (active),3.62 µM (active),inactive,inactive,-0.378 (inactive),0.564,0.799,–
